Results: PubChem BioAssay
Calls of active or inactive are those of the source.

Key:
[1] = binders of probe aFSTL3 on microarray, primary screen, stem cell growth factor project, biochemical, small-molecule microarray, fluorescence 635/667 (AID 1064); conditions: higher = more signal;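 note: measures binding of the biotinylated anti-FSTL3 antibody to printed compounds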
[2] = binders from COS7 lysate, DM2A8 probe, primary screen, torsin A project, cell lysate, small-molecule microarray, fluorescence 635/667 (AID 1065); conditions: higher = more signal, COS7 lysate expressing mutant human TOR1A
[3] = binders of probe aFGF2 on microarray, primary screen, stem cell growth factor project, biochemical, small-molecule microarray, fluorescence 635/667 (AID 1067); conditions: higher = more signal;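 note: measures binding of biotinylated aFGF2 protein to printed compounds on slides; z-score merges feature fluorescence and signal-to-noise across triplicate slides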
[4] = binders of probe aFGF10 on microarray, primary screen, stem cell growth factor project, biochemical, small-molecule microarray, fluorescence 635/667 (AID 1071); conditions: higher = more signal;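 note: score merges 667 nm spot intensity and signal to noise from triplicate slides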
[5] = target: Neurogenic locus notch homolog protein 2 (Homo sapiens) (UniProt Q04721); experiment: Notch2 binders on small-molecule microarrays, primary screen, biochemical, small-molecule microarray, 635 nm fluorescence, stem cell growth factors (AID 1073); conditions: Notch2 binding, higher = more signal
[6] = target: Pro-neuregulin-1, membrane-bound isoform (Homo sapiens) (UniProt Q02297); experiment: NRG1 binders on small-molecule microarrays, primary screen, psychiatric disease protein project, biochemical, small-molecule microarray, fluorescence 635/667 (AID 1075); conditions: NRG1 binding, 635 nm fluorescence, higher = more signal;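 note: score combines 667 nm spot fluorescence with signal to noise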
[7] = tested on: Neuregulin-1 EGF-like domain; experiment: binders of neuregulin-1 EGF-like domain, primary screen, biochemical, small-molecule microarray, 635 nm fluorescence (AID 1081); conditions: small-molecule microarray binding, higher = more signal;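 note: binding of the protein to compounds printed on small-molecule microarray slides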
[8] = FRG1 promoter luciferase signal modulators, primary screen, FRG1 inhibition for FSHD, cell-based, C2C12 myotubes, firefly/Renilla luciferase, luminescence (AID 1084); conditions: higher = more signal, called active from +8 up or from −8 down
[9] = binders of probe aFST on microarray, primary screen, stem cell growth factor project, biochemical, small-molecule microarray, fluorescence 635/667 (AID 1086); conditions: higher = more signal;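 note: score merges 667 nm fluorescence with signal-to-noise of each printed compound spot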
[10] = binders of probe aHhip on microarray, primary screen, stem cell growth factor project, biochemical, small-molecule microarray, fluorescence 635/667 (AID 1087); conditions: higher = more signal;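 note: score merges spot fluorescence at 667nm with spot signal to noise ratio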
[11] = tested on: PRMT1 (protein arginine N-methyltransferase 1); experiment: PRMT1 binders on small-molecule microarrays, primary screen, biochemical, small-molecule microarray, 635 nm fluorescence (AID 1088); conditions: small-molecule microarray binding, higher = more signal;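 note: binding of Prmt1 protein to compounds spotted on small-molecule microarray slides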
[12] = yeast growth modulation, basal conditions, primary screen, YJM789 clinical isolate, OD600, 24 h (AID 1089);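 note: growth of clinical yeast isolate S. cerevisiae YJM 789 seeded 1000 cells per well; test concentration not given here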; conditions: S. cerevisiae YJM789 growth, higher = more signal, called active from +8 up or from −8 down
[13] = fission yeast growth modulation, primary screen, strain 972, OD600, 24 h, no modulator (AID 1090);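 note: basal condition with compound alone and no growth modifier present; test concentration not given here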; conditions: S. pombe 972 growth, higher = more signal, called active from +8 up or from −8 down
[14] = S. cerevisiae growth modulation with rapamycin, primary screen, strain BY4716, OD600, 96 h (AID 1091); conditions: higher = more signal, called active from +8 up or from −8 down; note: test concentration not given here
[15] = target: Torsin-1A-interacting protein 2 (Homo sapiens) (UniProt Q8NFQ8); experiment: LULL1 binders on small-molecule microarray, primary screen, cell lysate, human LULL1 lysate, 635/667 nm fluorescence (AID 1092); conditions: hLULL1 lysate binding, 635 nm fluorescence, higher = more signal;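 note: probe is lysate of COS7 cells overexpressing human LULL1; score merges per-feature 667 nm fluorescence with signal-to-noise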
[16] = E. coli growth modulation, two-sided OD650, primary screen, E. coli filamentation project, strain DRC41, 24 h (AID 1093); conditions: OD650, 24 h, higher = more signal, called active from +8 up or from −8 down;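 note: MC1000 strain lacking acrAB efflux and sulA so SOS filamentation is blocked; test concentration not given here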
[17] = small-molecule microarray binders of probe aLefty2, primary screen, biochemical, biotinylated probe, 635/667 nm fluorescence (AID 1094); conditions: higher = more signal;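 note: score merges spot fluorescence near 667 nm with spot signal-to-noise ratio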
[18] = tested on: Noggin (protein binding on small-molecule microarray); experiment: Noggin binders on small-molecule microarray, primary screen, biochemical, 635/667 nm fluorescence (AID 1095); conditions: 635 nm fluorescence, higher = more signal;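 note: score merges 667 nm feature fluorescence with signal to noise over triplicate slides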
[19] = target: Neurogenic locus notch homolog protein 3 (Homo sapiens) (UniProt Q9UM47); experiment: NOTCH3 binders on small-molecule microarray, primary screen, biochemical, 635/667 nm fluorescence (AID 1096); conditions: NOTCH3 binding, 635 nm fluorescence, higher = more signal
[20] = small-molecule microarray binders of probe aEGFR, primary screen, biochemical, biotinylated probe, 635/667 nm fluorescence (AID 1097); conditions: higher = more signal;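 note: probe is a biotinylated anti-EGFR antibody binding compounds printed on slides; score combines fluorescence near 667 nm and signal to noise of each spot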

Pro-neuregulin-1, membrane-bound isoform (Homo sapiens), sequence (Q02297 whole entry, looked up, the tested form may be a part, canonical isoform): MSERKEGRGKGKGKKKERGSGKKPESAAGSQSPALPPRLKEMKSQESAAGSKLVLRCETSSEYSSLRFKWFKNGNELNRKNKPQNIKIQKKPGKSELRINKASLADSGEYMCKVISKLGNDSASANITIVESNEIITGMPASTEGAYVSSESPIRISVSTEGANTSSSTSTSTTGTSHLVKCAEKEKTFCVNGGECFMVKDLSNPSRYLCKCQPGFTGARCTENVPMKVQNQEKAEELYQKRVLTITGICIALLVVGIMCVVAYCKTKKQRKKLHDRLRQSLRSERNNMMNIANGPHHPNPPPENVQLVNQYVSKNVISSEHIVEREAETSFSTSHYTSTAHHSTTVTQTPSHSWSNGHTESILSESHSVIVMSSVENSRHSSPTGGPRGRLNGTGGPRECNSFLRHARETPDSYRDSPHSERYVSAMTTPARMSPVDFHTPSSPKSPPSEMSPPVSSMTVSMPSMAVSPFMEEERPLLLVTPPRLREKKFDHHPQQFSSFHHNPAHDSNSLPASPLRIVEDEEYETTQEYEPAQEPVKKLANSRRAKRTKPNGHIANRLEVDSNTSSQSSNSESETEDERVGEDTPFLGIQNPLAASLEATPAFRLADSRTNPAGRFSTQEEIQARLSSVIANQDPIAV
Neurogenic locus notch homolog protein 3 (Homo sapiens), sequence (Q9UM47 whole entry, looked up): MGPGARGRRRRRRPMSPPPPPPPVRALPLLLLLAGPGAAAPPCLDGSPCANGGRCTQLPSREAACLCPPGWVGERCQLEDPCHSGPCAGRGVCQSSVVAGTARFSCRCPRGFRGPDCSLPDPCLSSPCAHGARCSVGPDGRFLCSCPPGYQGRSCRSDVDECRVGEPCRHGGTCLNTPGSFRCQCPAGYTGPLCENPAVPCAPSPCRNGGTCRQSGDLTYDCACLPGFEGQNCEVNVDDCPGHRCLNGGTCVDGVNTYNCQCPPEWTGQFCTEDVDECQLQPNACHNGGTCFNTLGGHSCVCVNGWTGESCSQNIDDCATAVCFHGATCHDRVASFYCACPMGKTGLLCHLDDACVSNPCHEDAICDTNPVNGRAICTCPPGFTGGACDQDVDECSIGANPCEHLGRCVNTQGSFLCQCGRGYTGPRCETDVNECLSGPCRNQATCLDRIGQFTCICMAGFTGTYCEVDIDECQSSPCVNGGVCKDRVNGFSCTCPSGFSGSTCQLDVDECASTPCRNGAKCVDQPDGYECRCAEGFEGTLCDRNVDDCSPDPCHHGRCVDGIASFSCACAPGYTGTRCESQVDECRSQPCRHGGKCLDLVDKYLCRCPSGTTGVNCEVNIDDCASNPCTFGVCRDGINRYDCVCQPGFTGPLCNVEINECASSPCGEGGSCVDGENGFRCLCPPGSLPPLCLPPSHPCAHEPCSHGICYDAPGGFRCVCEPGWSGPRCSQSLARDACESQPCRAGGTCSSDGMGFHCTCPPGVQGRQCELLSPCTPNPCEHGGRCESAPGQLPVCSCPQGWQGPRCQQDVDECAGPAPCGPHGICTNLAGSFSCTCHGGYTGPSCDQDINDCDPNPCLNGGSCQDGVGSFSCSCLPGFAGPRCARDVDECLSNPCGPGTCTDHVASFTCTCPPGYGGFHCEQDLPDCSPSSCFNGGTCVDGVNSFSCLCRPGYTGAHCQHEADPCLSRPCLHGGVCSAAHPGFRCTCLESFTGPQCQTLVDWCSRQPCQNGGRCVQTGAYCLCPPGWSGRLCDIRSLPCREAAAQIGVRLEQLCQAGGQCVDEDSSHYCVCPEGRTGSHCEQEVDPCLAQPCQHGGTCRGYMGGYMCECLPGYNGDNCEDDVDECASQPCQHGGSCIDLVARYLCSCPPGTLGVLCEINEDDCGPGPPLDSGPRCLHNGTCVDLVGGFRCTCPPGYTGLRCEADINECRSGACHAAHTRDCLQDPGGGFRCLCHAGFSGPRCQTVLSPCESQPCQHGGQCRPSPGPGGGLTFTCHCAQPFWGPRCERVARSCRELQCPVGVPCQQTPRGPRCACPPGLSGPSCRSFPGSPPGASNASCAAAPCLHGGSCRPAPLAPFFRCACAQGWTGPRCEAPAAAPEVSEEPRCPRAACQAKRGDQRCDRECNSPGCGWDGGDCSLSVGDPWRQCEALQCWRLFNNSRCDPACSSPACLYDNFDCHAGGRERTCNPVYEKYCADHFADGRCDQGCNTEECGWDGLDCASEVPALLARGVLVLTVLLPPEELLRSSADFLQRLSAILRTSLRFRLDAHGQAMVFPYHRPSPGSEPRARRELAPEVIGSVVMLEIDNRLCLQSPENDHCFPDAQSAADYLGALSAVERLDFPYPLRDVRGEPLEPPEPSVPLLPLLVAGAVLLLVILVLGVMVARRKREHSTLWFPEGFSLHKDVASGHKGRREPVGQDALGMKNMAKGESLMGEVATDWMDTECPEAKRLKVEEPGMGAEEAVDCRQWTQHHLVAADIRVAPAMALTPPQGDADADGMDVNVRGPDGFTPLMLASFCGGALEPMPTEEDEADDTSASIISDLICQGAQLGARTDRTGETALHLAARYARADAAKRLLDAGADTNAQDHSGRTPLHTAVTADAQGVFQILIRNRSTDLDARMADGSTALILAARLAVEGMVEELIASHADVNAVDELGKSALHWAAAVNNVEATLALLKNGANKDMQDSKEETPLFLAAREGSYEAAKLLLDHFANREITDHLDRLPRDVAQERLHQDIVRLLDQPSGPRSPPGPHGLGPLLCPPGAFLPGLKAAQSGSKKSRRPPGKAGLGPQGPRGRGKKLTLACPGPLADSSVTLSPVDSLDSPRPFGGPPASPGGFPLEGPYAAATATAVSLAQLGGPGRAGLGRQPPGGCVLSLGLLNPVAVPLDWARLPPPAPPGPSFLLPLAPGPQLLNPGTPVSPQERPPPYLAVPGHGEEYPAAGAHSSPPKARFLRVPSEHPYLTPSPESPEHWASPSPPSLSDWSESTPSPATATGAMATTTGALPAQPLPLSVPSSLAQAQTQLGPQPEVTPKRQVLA
Torsin-1A-interacting protein 2 (Homo sapiens), sequence (Q8NFQ8 whole entry, looked up): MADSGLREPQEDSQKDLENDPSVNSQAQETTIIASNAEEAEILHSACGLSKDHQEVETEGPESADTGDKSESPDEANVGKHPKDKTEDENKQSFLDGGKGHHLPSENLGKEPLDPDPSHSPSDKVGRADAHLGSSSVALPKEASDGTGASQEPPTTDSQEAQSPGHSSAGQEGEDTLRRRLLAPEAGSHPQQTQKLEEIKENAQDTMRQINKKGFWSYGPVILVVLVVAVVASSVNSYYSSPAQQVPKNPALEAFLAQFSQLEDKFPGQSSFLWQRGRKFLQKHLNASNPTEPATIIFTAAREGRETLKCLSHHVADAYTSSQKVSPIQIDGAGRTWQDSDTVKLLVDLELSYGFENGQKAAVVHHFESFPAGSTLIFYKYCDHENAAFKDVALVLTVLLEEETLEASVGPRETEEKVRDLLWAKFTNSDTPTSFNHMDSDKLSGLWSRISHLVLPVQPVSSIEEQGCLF

SMILES	composite z-score [1]	composite z-score [2]	composite z-score [3]	composite z-score [4]	composite z-score [5]	composite z-score [6]	composite z-score [7]	z-score [8]	composite z-score [9]	composite z-score [10]	composite z-score [11]	z-score [12]	z-score [13]	z-score [14]	composite z-score [15]	z-score [16]	composite z-score [17]	composite z-score [18]	composite z-score [19]	composite z-score [20]
COc1ccccc1CN1C(=O)c2ccccc2[C@](Cc2ccccc2I)(C(=O)NCC(F)(F)F)[C@@H]1c1ccc(CO)cc1	0.164	0.847	-0.0454	1.21	0.981	1.51	1.36	-0.719 (inactive)	1.37	0.0373	1.55	-0.23 (inactive)	-0.503 (inactive)	0.0879 (inactive)	3.22	-1.13 (inactive)	0.126	0.576	0.872	0.0024
CCOC(=O)C[C@H]1[C@H](OC(=O)c2ccccc2-c2ccccc2)[C@@H](NC(=O)c2ccc(-c3ccccc3)cc2)c2cc(OCCCO)ccc2N1C(=O)c1ccc2ccccc2n1	-0.405	0.286	-0.127	0.754	0.75	0.789	0.849	0.835 (inactive)	0.211	-0.145	1.02	0.214 (inactive)	0.632 (inactive)	0.723 (inactive)	1.11	-0.75 (inactive)	0.0332	0.427	0.592	0.2
CN(C)CCCNC(=O)[C@@H]1c2ccccc2C(=O)N(Cc2ccccc2Cl)[C@H]1c1ccc(CO)cc1	-0.126	0.542	-0.19	0.069	-0.243	0.261	-0.0724	-1.96 (inactive)	-0.177	-0.19	0.226	-0.34 (inactive)	-1.32 (inactive)	-1.04 (inactive)	2.25	0.596 (inactive)	-0.295	-0.611	-0.247	0.0733
O=C1NC(=O)C2C1C=CC(C(O)CCc1ccccc1)N2Nc1ccc(Cl)cc1Cl (stereo not given)	1.18	1.42	0.153	0.229	1.39	1.34	1.1	1.19 (inactive)	1.55	0.011	0.23	-0.455 (inactive)	-2.05 (inactive)	0.0242 (inactive)	2.73	-0.748 (inactive)	0.379	-0.839	-0.0822	0.0122
[N-]=[N+]=NCc1ccccc1[C@@H]1OC(c2ccc(OCCCO)cc2)=N[C@]1(CCS(=O)(=O)c1ccccc1)C(=O)NCC(O)CO (stereo not given in full)	0.445	0.92	0.067	0.367	1.53	2	1.23	-0.547 (inactive)	0.923	-0.0994	1.54	-1.69 (inactive)	-0.741 (inactive)	0.897 (inactive)	3.85	0.171 (inactive)	0.267	1	0.832	-0.0435
